# From PubChem BioAssay AID504873 (The Scripps Research Institute Molecular Screening Center, 2011)
# Entries with a potency or affinity are not part of this list. Activity calls are given as the source filed them. The rule behind the calls is not given here.
# Molecular target: Sphingosine 1-phosphate receptor 2 (Homo sapiens) (UniProt O95136)
# Assay: activation of human S1P2 receptor – cell-based, fluorescence, set 2, counter-screen for S1P4 agonist project, late-stage follow-up (AID 504873)
# Sequence of Sphingosine 1-phosphate receptor 2 (Homo sapiens) (O95136 whole entry, looked up): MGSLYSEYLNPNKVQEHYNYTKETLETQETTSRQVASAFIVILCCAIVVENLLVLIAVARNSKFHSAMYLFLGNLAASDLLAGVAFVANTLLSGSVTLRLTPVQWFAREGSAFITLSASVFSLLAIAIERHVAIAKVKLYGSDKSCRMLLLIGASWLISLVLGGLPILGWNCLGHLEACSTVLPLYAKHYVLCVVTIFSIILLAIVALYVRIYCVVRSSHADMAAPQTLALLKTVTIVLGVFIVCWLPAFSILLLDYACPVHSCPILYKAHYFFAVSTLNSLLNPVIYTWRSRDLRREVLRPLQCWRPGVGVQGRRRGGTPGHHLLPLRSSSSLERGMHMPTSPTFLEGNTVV
compound,measurement,value
CC/N=C1/SC(=Cc2cc(C)n(Cc3ccccc3OC)c2C)C(=O)N1CC,outcome,inactive
